For ten compounds, activity change, negative = inhibition, activity, negative = inhibition and Potency results are on record in PubChem BioAssay (NCATS).

The nature of experiment [1]: AP1 Signaling Pathway (AID 357). Also: % is scaled to controls: 0 for no effect and ±100 for the full control effect. Particulars: ME-180 AP-1-bla reporter, EGF-induced, beta-lactamase ratio, 5 h; at 17.2 µM (top of the series) unless noted. A digest of the protocol: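 Read-out was the 460nm/530nm emission ratio (excitation 405nm) after CCF4 loading for 2.5 hours at room temperature. Cells carried an AP-1-driven beta-lactamase reporter, were stimulated with EC50 EGF plus compound for 5 hours, and AC50 values came from titrations.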

A short description of experiment [2]: NFAT Signaling Pathway (AID 444).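 Also: carbachol stimulus at about its EC50 of 1 µM final; % is scaled to controls: 0 for no effect and ±100 for the full control effect.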 Particulars: Jurkat NFAT-bla M1, carbachol, beta-lactamase ratio, 5 h; at 17.2 µM (top of the series) unless noted. A digest of the protocol:
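Jurkat cells with NFAT-driven β-lactamase reporter and co-expressed M1 receptor, stimulated with carbachol (final 1 uM, ~EC50), compound titration, 5 h at 37 °C. CCF4 loaded 1 h at RT; 460/530 nm ratio gave %activity and AC50.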

Experiment [3] can be described thus: Stat Signaling Pathway (AID 446).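 Also: ME-180 cervical cancer cells given 40 pM IL-6 alongside compound; SIE-controlled beta-lactamase reporter measured as 460/530 nm FRET emission ratio; % is scaled to controls: 0 for no effect and ±100 for the full control effect.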 The settings on record: ME-180 SIE beta-lactamase reporter, IL-6 stimulated, 5 h; at 17.2 µM (top of the series) unless noted. A digest of the protocol: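 ME-180 cells carrying a SIE-driven beta-lactamase reporter are stimulated with 40 pM IL-6 for 5 h at 37C in the presence of compound. The 460/530 nm FRET substrate ratio is read after 2.5 h at RT. Data are normalised to 300 pM IL-6 and to 125 nM JAK inhibitor controls.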

Experiment [4] deals with Cytochrome P450 1A2 (Homo sapiens) (UniProt P05177). Briefly: p450-cyp1a2 (AID 410; calls by dose curve;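 also: -100% = full effect of reference inhibitor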). In outline: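 Luminescent readout of luciferin formed from Luciferin-ME by human CYP1A2; data normalized against complete inhibition by 57 uM furafylline. Enzyme 20nM, substrate 100uM at Km, 100mM KPO4 buffer, 60 min reaction at room temperature.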
Chain of Cytochrome P450 1A2 (Homo sapiens) (P05177 whole entry, looked up): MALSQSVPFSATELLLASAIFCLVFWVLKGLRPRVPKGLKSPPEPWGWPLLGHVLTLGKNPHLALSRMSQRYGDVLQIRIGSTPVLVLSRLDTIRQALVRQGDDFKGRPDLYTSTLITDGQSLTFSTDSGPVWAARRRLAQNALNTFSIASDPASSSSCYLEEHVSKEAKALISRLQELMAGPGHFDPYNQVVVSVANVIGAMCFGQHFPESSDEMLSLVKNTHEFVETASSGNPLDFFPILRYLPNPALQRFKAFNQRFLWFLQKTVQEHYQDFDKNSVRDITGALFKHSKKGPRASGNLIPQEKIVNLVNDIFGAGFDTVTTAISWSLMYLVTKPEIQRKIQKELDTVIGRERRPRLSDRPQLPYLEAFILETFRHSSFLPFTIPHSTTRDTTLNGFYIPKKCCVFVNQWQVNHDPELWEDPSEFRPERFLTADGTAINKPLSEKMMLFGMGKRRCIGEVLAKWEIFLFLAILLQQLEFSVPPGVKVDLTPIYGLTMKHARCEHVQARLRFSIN
The target of experiment [5] is Glucocorticoid receptor (Homo sapiens) (UniProt P04150). Nature of the experiment: GR-GFP Redistribution (AID 450;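 active = compounds whose dose series gives a full or clear partial fitted curve of increased nuclear translocation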; also: potency is read from the fitted curve at half-maximal effect).
Chain of Glucocorticoid receptor (Homo sapiens) (P04150 whole entry, looked up, the tested form may be a part): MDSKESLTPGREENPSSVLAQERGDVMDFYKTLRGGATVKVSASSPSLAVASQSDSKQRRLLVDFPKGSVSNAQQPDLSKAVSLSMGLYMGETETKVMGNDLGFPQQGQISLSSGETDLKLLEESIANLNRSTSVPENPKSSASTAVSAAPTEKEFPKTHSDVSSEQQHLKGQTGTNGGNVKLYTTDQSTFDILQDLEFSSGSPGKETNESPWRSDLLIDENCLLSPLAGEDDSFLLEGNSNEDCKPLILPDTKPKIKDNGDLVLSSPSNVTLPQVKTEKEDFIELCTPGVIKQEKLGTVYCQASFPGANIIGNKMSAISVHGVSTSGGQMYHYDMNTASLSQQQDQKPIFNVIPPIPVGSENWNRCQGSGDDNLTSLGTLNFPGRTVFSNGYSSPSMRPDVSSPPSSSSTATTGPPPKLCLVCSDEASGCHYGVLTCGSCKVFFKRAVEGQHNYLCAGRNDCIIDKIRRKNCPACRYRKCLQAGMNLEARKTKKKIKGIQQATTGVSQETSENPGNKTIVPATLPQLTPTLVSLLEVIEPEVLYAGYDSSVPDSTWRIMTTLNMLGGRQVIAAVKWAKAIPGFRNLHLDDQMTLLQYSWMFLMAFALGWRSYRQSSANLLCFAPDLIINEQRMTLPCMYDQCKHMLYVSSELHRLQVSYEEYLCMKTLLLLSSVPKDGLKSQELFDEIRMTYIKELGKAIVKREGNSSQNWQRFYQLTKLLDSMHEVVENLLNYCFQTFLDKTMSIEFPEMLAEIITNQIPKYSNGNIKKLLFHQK
Experiment [6] shares this target. Briefly: GR-EFC Redistribution (AID 451; calls by dose curve; also: potency is read from the fitted curve at half-maximal effect). The settings on record: CHO-K1 GR-EFC translocation, beta-gal luminescence, 2 h. A digest of the protocol: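 CHO-K1 cells expressing nuclear EA and GR-ED fragments of b-gal; compounds titrated up to 46 uM final, 2 h at 37 C. GR nuclear translocation read as complemented b-gal luminescence after 1 h RT detection.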
The target of experiment [7] is 3',5'-cyclic-AMP phosphodiesterase 4B (Homo sapiens) (UniProt Q07343). Briefly: qHTS Assay for Inhibitors of PDE-IV (AID 607; active = well fitted activation curve with a large enough effect in the main read-out, with a control signal flat, not every such curve was filed as active; also: % of control where 0% means no effect). In outline:
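HEK293 ACTOne cells with CNG channel (1000/well), endogenous PDE4; membrane potential dye, compounds up to 22.9 uM final. Fluorescence Ex 535/Em 590; RO 20-1724 (100 uM final) as reference.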
Background: Quantitative high-throughput screening tests each substance at several concentrations.

Experiment [8] has as its target Cytochrome P450 2C9 (Homo sapiens) (UniProt P11712). Briefly: qHTS Assay for Inhibitors and Substrates of Cytochrome P450 2C9 (AID 883; active = well fitted inhibition curve with a large enough effect; also: % is scaled to controls: 0 for no effect and ±100 for the full control effect; nearly all actives have a fitted effect of over 60% in size). In outline:
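Signal: luciferase luminescence reporting luciferin produced by CYP2C9. Conditions: 10nM enzyme, Luciferin-H 100uM at KM, 25mM KPO4, 37C, 60 min NADPH-driven reaction. Reference: 57uM sulphaphenazole as 100% inhibition.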

For experiment [9], the target named is Cytochrome P450 2D6 (Homo sapiens) (UniProt P10635). Briefly: qHTS Assay for Inhibitors and Substrates of Cytochrome P450 2D6 (AID 891; active = well fitted inhibition curve with a large enough effect; also: potency is read from the fitted curve at half-maximal effect; nearly all actives have a fitted effect of over 60% in size). In outline: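 Human CYP2D6 (5 nM) with 30 uM Luciferin-ME EGE (at Km) in 100 mM KPO4, compound preincubated 10 min, then NADPH regeneration system for 60 min at room temperature. Luciferin read by luminescence; normalized to 1.43 uM quinidine.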
Chain of Cytochrome P450 2D6 (Homo sapiens) (P10635 whole entry, looked up): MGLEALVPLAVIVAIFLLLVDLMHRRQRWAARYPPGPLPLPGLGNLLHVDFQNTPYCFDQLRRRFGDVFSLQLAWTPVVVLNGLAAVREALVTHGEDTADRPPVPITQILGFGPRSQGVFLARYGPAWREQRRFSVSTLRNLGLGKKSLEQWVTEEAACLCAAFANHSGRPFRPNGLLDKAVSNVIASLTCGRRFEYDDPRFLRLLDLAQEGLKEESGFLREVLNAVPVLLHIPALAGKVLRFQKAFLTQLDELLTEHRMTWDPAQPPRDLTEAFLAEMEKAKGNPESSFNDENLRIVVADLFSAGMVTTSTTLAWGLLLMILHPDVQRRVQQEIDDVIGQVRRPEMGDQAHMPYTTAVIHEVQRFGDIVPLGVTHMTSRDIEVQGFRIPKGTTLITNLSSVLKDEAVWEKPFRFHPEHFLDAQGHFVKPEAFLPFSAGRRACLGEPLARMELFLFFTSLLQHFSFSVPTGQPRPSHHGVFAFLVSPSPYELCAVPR

In experiment [10] the target is Cytochrome P450 2C19 (Homo sapiens) (UniProt P33261). Nature of the experiment: qHTS Assay for Inhibitors and Substrates of Cytochrome P450 2C19 (AID 899; active = well fitted inhibition curve with a large enough effect; also: % is scaled to controls: 0 for no effect and ±100 for the full control effect; nearly all actives have a fitted effect of over 60% in size). A digest of the protocol:
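Signal comes from luciferase acting on luciferin released by CYP2C19-mediated hydroxylation of Luciferin-H EGE, 10uM (KM). Assay mix: 5nM enzyme, 50mM KPO4; 60 min at 37C with NADPH regeneration. Data normalized against 57uM ketoconazole.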

Structures are written as SMILES. Values without a mark were called inactive. Records with an inconclusive call do not appear. Activity calls are given as the source filed them. Unless noted, calls follow the shape of the dose curve; as a rule, active = well fitted curve in either direction with a large enough effect (not every such curve was filed as active); inconclusive = small, poorly fitted or top-dose-only effect, or another doubt; inactive = flat fitted curve, though single readings scatter.

Chain of Cytochrome P450 2C9 (Homo sapiens) (P11712 whole entry, looked up): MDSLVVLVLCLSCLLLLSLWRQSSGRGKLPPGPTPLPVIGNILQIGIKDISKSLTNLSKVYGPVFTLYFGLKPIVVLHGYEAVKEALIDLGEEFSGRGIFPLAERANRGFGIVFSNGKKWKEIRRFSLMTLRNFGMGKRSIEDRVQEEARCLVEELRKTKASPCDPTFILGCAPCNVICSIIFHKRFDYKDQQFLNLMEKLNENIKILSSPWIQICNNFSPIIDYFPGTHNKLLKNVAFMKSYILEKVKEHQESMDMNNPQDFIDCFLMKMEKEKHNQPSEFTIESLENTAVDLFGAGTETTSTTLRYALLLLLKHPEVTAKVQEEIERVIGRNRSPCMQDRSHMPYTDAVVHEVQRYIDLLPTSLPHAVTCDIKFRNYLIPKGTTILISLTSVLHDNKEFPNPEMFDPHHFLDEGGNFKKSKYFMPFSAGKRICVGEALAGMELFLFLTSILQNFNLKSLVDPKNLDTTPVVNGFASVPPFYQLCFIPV
Chain of 3',5'-cyclic-AMP phosphodiesterase 4B (Homo sapiens) (Q07343 whole entry, looked up): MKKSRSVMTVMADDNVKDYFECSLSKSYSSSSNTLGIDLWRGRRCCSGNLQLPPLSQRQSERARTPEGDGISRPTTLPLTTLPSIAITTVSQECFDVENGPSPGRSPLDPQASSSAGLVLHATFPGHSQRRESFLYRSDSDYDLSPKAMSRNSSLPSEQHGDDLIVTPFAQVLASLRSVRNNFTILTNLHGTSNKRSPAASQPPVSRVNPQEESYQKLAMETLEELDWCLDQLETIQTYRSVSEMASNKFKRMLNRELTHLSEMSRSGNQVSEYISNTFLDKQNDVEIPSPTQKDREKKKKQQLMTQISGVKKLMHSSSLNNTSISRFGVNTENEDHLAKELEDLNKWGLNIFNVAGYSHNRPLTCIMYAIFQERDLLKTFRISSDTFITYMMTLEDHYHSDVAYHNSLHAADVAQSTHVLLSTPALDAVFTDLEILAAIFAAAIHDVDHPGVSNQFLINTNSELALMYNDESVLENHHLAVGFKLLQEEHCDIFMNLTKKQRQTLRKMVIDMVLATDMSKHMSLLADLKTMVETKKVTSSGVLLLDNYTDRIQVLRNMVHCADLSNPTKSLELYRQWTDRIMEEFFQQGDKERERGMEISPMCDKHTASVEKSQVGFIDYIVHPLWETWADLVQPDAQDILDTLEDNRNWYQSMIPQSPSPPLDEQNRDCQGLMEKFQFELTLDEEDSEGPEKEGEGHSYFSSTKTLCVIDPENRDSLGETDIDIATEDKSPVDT
Chain of Cytochrome P450 2C19 (Homo sapiens) (P33261 whole entry, looked up): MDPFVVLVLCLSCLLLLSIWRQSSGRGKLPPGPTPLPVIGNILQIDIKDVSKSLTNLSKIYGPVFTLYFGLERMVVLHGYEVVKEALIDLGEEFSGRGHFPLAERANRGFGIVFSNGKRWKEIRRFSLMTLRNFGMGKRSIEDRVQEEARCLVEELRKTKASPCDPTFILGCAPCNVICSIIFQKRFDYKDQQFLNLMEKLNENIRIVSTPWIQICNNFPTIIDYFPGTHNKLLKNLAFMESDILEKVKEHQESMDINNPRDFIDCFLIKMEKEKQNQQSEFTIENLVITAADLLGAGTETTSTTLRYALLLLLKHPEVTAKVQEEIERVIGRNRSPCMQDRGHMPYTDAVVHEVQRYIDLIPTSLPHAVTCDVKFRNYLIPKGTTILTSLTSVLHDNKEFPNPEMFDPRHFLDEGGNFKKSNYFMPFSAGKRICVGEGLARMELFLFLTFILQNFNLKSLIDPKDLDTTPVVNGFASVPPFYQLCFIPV

Take `COc1cc(N2CCCC2)c(OC)cc1/C=c1/sc2nc3ccccc3n2c1=O`: the figures for the activity change, negative = inhibition in [1] and in experiment [2] were -3.35% and -23%, respectively. Besides, in experiment [3], the activity, negative = inhibition is -0.381%.
With `CC1(NC[C@@H](O)COc2cccc3[nH]ccc23)CCC(C(C)(C)NC(=O)CBr)CC1` (some centres undefined), the activity change, negative = inhibition in [1] was 7.03% [at 38 µM]. The Potency entry in [4], in [7], in [8] and in [10] was “inactive” in each case. In experiment [3], the activity, negative = inhibition was 18.1% [at 38 µM]. The Potency in [5] was greater than 46 µM; in experiment [6], greater than 46 µM; in experiment [9], 1.26 µM (active).
Consider `CCCCn1c(=O)n(C)c(=O)c2c3c(sc21)COC(C)(C)C3`, for which the figures for the activity change, negative = inhibition in [1] and in [2] were -4.87% and 5.64%, respectively. Moreover, the activity, negative = inhibition in experiment [3] is -7.31%. In addition, the Potency in experiment [5] is greater than 20.6 µM.
For `Cc1ccc2cc(CNC(C)(C)C)c(=O)[nH]c2c1`, in that order: 2.11%, -5.21%, -2.54% and greater than 20.6 µM.
The matching figures for `CN1C(=O)NC(NC(=O)c2ccco2)(C(F)(F)F)C1=O` (centres undefined): 3.54%, 4.93%, 9.87% and greater than 20.6 µM.
For `CC(NC(=O)Nc1ncccn1)(C(F)(F)F)C(F)(F)F`, in that order: 1.93%, 1.67%, -5.56% and greater than 20.6 µM.
Turning to `CCOC(=O)Oc1ccc2c(c1)C(C)=CC(C)(C)N2C(=O)OCC`, the figures for the activity change, negative = inhibition in experiment [1] and in [2] were 4.5% and -5.18%, respectively. The activity, negative = inhibition in experiment [3] was 4.48%. In addition, the Potency in experiment [5] is greater than 20.6 µM.
Take `CCN(CC)CCCN1C(=O)C(=O)/C(=C(/O)c2ccc(C)cc2)C1c1ccccn1` (centres undefined): the activity change, negative = inhibition in [1] was 3.29%; in experiment [2], 10.1%. For the same compound, the activity, negative = inhibition in experiment [3] was 4.05%. In addition, the Potency in experiment [5] was greater than 20.6 µM.
The matching figures for `O=C(C1=C(O)C(=O)N(CCN2CCOCC2)C1c1cccnc1)c1cc2ccccc2o1` (centres undefined): 8.94%, -4.55%, 3.87% and greater than 20.6 µM.
The matching figures for `CCN(CC)CCN1C(=O)C(=O)/C(=C(/O)c2c(C)[nH]c(C(=O)OC)c2C)C1c1ccco1` (centres undefined): 6.74%, -2.14%, -0.9% and greater than 20.6 µM.
